# Results published in the antibiotic and cytotoxicity screens of Wong et al. (2023).
# The whole screen tested about 39,000 compounds, of which about 3,300 (8.5%) were called active. The full list was thinned out, with actives kept by preference.
# System: HepG2
# Assay: cytotoxicity call (relative viability < 0.9)
# Conditions: 10 µM
row,Compound,cytotoxicity call
1,Cc1ccc(S(=O)(=O)Nc2ccc3c(c2)C(=O)N([C@H](C)CO)C[C@H](C)[C@@H](CN(C)Cc2ccc4c(c2)OCO4)OCCCC[C@@H](C)O3)cc1,inactive
2,CN1CCN(C(=O)Cn2cc(-c3ccc(C(=O)NO)cc3)nn2)CC1,inactive
3,NC[C@H]1OB(O)c2c(OCCO)ccc(Cl)c21,inactive
4,Cc1cc(C(=O)O)cc(S(N)(=O)=O)c1,active
5,CS(=O)(=O)OCCCCOS(C)(=O)=O [listing 2 of 2 here],inactive
6,COc1ccc2c3c(n(c2c1)C)[C@H](CO)N(C[C@]13CN(C1)C(=O)Nc1cccc(c1)F)C(=O)CN1CCOCC1,inactive
7,C[C@@H]1CCCCO[C@H](CN(C)Cc2ccc(C(=O)O)cc2)[C@H](C)CN([C@H](C)CO)C(=O)c2cc(NS(=O)(=O)c3cccs3)ccc2O1,inactive
8,O=C(C[C@H]1CC[C@H]2[C@@H](COC[C@H](O)CN2S(=O)(=O)c2cccc(F)c2)O1)NCCCN1CCOCC1,inactive
9,C[C@@H]1CN([C@H](C)CO)C(=O)Cc2cc(NC(=O)CCC(F)(F)F)ccc2O[C@@H]1CN(C)Cc1ccc(-c2ccccc2)cc1,active
10,CCOC(=O)n1ncc(C#N)c1N,inactive
11,C[C@@H]1CCCCO[C@H](CN(C)Cc2ccc(C(F)(F)F)cc2)[C@H](C)CN([C@H](C)CO)C(=O)c2cc(NC(=O)Nc3ccccc3)ccc2O1,active
12,CN(C)CCOc1ccc(C(=C(CCCl)c2ccccc2)c2ccccc2)cc1.O=C(O)CC(O)(CC(=O)O)C(=O)O,active
13,C[C@@H]1CCCCO[C@H](CN(C)CC2CCCCC2)[C@H](C)CN([C@@H](C)CO)C(=O)c2cc(NS(=O)(=O)c3cccs3)ccc2O1,active
14,C[C@@H]1CCCCO[C@H](CN(C)C(=O)c2ccccc2)[C@@H](C)CN([C@H](C)CO)C(=O)c2cc(NC(=O)Cc3ccccc3)ccc2O1,inactive
15,C[C@@H]1CN([C@H](C)CO)C(=O)c2cc(NC(=O)CCCN(C)C)ccc2O[C@@H](C)CCCCO[C@@H]1CN(C)S(C)(=O)=O,inactive
16,C[C@@H]1CN([C@@H](C)CO)C(=O)c2cccc(NS(C)(=O)=O)c2O[C@@H]1CN(C)Cc1ccc(C(F)(F)F)cc1,inactive
17,Cc1noc(C)c1NC(=O)N(C)C[C@@H]1Oc2ccc(NS(=O)(=O)c3ccccc3)cc2C(=O)N([C@@H](C)CO)C[C@H]1C,inactive
18,NC(=O)CCN1C(=O)c2ccccc2C1=O,inactive
19,C=CCC[C@@H](Cc1ccc(F)cc1)C(=O)O[C@H](CNC(=O)[C@@H](CC=C)CC(=O)N(CCO)Cc1ccccc1)c1ccccc1,inactive
20,COC(=O)CSc1cc(C)nc(N)n1,inactive
21,Cc1cncc2cccc(S(=O)(=O)NCCN(C/C=C/c3ccc(Br)cc3)C/C=C/c3ccc(Br)cc3)c12,inactive
22,N[C@@H](CSCc1ccccc1Cl)C(=O)O,inactive
23,C[C@@H]1CCCCO[C@H](CN(C)C(=O)Nc2cccc3ccccc23)[C@@H](C)CN([C@H](C)CO)C(=O)c2cc(NC(=O)NC3CCCCC3)ccc2O1,inactive
24,CS(=O)(=O)OCCCCOS(C)(=O)=O [listing 1 of 2 here],inactive

row,Compound,cytotoxicity call
1,COc1ccc(S(=O)(=O)Nc2ccc3c(c2)CC(=O)N([C@@H](C)CO)C[C@@H](C)[C@H](CN(C)S(=O)(=O)c2ccccc2)O3)cc1,inactive
2,CC(=O)N[C@@H]1[C@@H](Oc2ccc(C(C)=O)cc2)O[C@H](CO)[C@H](O)[C@@H]1O,inactive
3,C[C@@H]1CCCCO[C@@H](CN(C)C(=O)c2ccccc2)[C@H](C)CN([C@@H](C)CO)C(=O)c2cc(NC(=O)Nc3ccc(F)cc3)ccc2O1,inactive
4,Cc1noc(C)c1S(=O)(=O)Nc1ccc2c(c1)C(=O)N([C@H](C)CO)C[C@H](C)[C@@H](CN(C)S(=O)(=O)c1cccs1)O2,inactive
5,C[C@@H]1CN([C@@H](C)CO)C(=O)c2cc(NC(=O)Nc3ccc4c(c3)OCO4)ccc2O[C@@H](C)CCCCO[C@@H]1CN(C)S(=O)(=O)c1cccs1,inactive
6,Cc1ccc(S(=O)(=O)N(C)C[C@H]2Oc3ccc(NS(C)(=O)=O)cc3CC(=O)N([C@H](C)CO)C[C@@H]2C)cc1,inactive
7,C[C@@H]1CN([C@H](C)CO)C(=O)c2cccc(NC(=O)Nc3ccc(C(F)(F)F)cc3)c2O[C@H]1CN(C)C(=O)Nc1ccc(C(F)(F)F)cc1,inactive
8,C[C@H](CO)N1C[C@H](C)[C@@H](CN(C)Cc2ccc(C(=O)Nc3ccccc3N)cc2)Oc2ccc(NC(=O)Nc3ccc(C(F)(F)F)cc3)cc2C1=O,inactive
9,C[C@@H]1CCCCO[C@@H](CN(C)C(=O)Nc2ccc(F)cc2)[C@@H](C)CN([C@H](C)CO)C(=O)c2cc(NC(=O)Nc3ccc(F)cc3)ccc2O1,inactive
10,COc1cccc(S(=O)(=O)N(C)C[C@H]2Oc3cc(C4=CCCC4)ccc3S(=O)(=O)N([C@@H](C)CO)C[C@@H]2C)c1,inactive
11,Cc1noc(C)c1S(=O)(=O)Nc1ccc2c(c1)CC(=O)N([C@H](C)CO)C[C@H](C)[C@@H](CN(C)Cc1ccc(-c3ccccc3)cc1)O2,active
12,C[C@H](CO)N1C[C@H](C)[C@@H](CN(C)C(=O)Nc2ccc(F)cc2)Oc2ccc(NC(=O)Nc3ccc(C(F)(F)F)cc3)cc2CC1=O,active
13,C[C@@H]1CCCCO[C@@H](CN(C)Cc2ccc(C(=O)O)cc2)[C@H](C)CN([C@H](C)CO)C(=O)c2cc(NC(=O)Nc3ccc(C(F)(F)F)cc3)ccc2O1,inactive
14,NNC(=O)CCCCC(=O)NO,active
15,C[C@H]1CN([C@@H](C)CO)S(=O)(=O)c2ccc(-c3cncnc3)cc2O[C@H]1CN(C)C(=O)Cc1ccncc1,inactive
16,C[C@H]1CN([C@@H](C)CO)S(=O)(=O)c2ccc(C#Cc3ccncc3)cc2O[C@@H]1CN(C)S(=O)(=O)c1ccc(F)cc1,inactive
17,CC1(C)SC2C(NC(=O)C(N)c3ccccc3)C(=O)N2C1C(=O)[O-].[Na+] (configuration not stated),inactive
18,CN(C)CN1C(=O)c2ccccc2C1=O,inactive
19,Cc1ccc(S(=O)(=O)Nc2cccc3c2O[C@@H](CN(C)Cc2ccc(Cl)c(Cl)c2)[C@@H](C)CN([C@@H](C)CO)C3=O)cc1,inactive
20,CCOC(=O)/C=C/C(=O)N1CCC=CC1=O,active
21,COc1ccc(S(=O)(=O)N(C)C[C@@H]2Oc3c(NC(=O)c4ccncc4)cccc3C(=O)N([C@H](C)CO)C[C@H]2C)cc1,inactive
22,C[C@@H]1CCCCO[C@H](CN(C)C(=O)NC2CCCCC2)[C@H](C)CN([C@@H](C)CO)C(=O)c2cc(NC(=O)C3CCCCC3)ccc2O1,inactive
23,COc1ccc(S(=O)(=O)Nc2ccc3c(c2)C(=O)N([C@H](C)CO)C[C@@H](C)[C@@H](CN(C)S(=O)(=O)c2cn(C)cn2)O3)cc1,inactive
24,C[C@H](CO)N1C[C@H](C)[C@H](CN(C)Cc2ccc(C(=O)Nc3ccccc3N)cc2)Oc2c(NS(C)(=O)=O)cccc2C1=O,inactive

row,Compound,cytotoxicity call
1,O=C(C[C@@H]1C=C[C@@H](NC(=O)CN2CCOCC2)[C@H](CO)O1)NCCc1ccccc1,inactive
2,C[C@@H]1CN([C@H](C)CO)C(=O)c2cc(NC(=O)CCC(F)(F)F)ccc2O[C@@H](C)CCCCO[C@@H]1CN(C)Cc1ccc(C(F)(F)F)cc1,inactive
3,C[C@H](CO)N1C[C@H](C)[C@H](CN(C)S(C)(=O)=O)Oc2ccc(NC(=O)c3ccncc3)cc2CC1=O,inactive
4,C[C@@H]1CC=CC[C@@H](c2cccc(Cl)c2)NC(=O)[C@H](Cc2ccccc2)N(C)C(=O)c2ccccc2O1,inactive
5,C[C@H](CO)N1C[C@H](C)[C@H](CN(C)S(=O)(=O)c2ccc(Cl)cc2)OCCCC[C@H](C)Oc2ccc(NC(=O)C3CCCCC3)cc2C1=O,inactive
6,NC[C@H]1CCCN(C(=O)Nc2ccc(Oc3ccccc3)cc2)C1,inactive
7,C[C@@H]1CN([C@H](C)CO)C(=O)c2cc(NC(=O)Cc3ccccc3)ccc2O[C@@H](C)CCCCO[C@H]1CN(C)Cc1ccc(Cl)c(Cl)c1,active
8,CCOC(=O)CN1CCN(C=O)CC1,active
9,NC(=NC(=O)N1CCOCC1)c1ccccc1,inactive
10,CCC(=O)N1C[C@]2(CN(C2)C(=O)CN2CCOCC2)c2c([nH]c3cc(ccc23)OC)[C@H]1CO,inactive
11,CC(C)N(C[C@H]1O[C@@H](n2cnc3c(N)ncnc32)[C@H](O)[C@@H]1O)[C@H]1C[C@@H](CCc2nc3ccc(C(C)(C)C)cc3[nH]2)C1,active
12,C[C@H]1CC/C=C\[C@H]2O[C@@]34C=CCN(CCN5CCOCC5)C(=O)[C@H]3N(CCCO)C(=O)[C@@H]4[C@@H]2C(=O)O1,inactive
13,CNC(=O)C[C@H]1CC[C@@H]2[C@H](COC[C@H](O)CN2C(=O)Nc2ccc3c(c2)OCO3)O1,inactive
14,C[C@H]1CC[C@@H]2C(C(=O)O[C@H]3[C@H]4O[C@@]4(C)[C@H]4[C@@H](O[C@H]5O[C@@H](CO)[C@@H](O)[C@@H](O)[C@@H]5O)OC=C[C@@]34O)=CO[C@H](O[C@H]3O[C@@H](CO)[C@@H](O)[C@@H](O)[C@@H]3O)[C@@H]21,inactive
15,C[C@H](CO)N1C[C@H](C)[C@@H](CN(C)Cc2ccc(Cl)c(Cl)c2)Oc2ccc(NC(=O)CCC(F)(F)F)cc2CC1=O,inactive
16,OC[C@H]1CC[C@@H]2O[C@H](CCc3ccc(C#CCc4ccccc4)cc3)[C@@H](n3cc(-c4ccccc4)nn3)C[C@@H]2O1,inactive
17,CCCCOc1ccc(CC(=O)NO)cc1,active
18,C[C@@H]1CN([C@H](C)CO)C(=O)c2cc(NC(=O)Nc3ccc(F)cc3)ccc2O[C@@H](C)CCCCO[C@H]1CN(C)C(=O)Nc1ccccc1,inactive
19,O=C(CCCCCCC(=O)Nc1ccc([C@H]2O[C@H](CSc3nc(-c4ccccc4)c(-c4ccccc4)o3)C[C@H](c3ccc(NC(=O)CCCCCCC(=O)NO)cc3)O2)cc1)NO,inactive
20,O=C(O)c1cc(O[C@@H]2O[C@H](CO)[C@@H](O)[C@H](O)[C@H]2O)c2ccccc2c1O,inactive
21,Cc1ccc(S(=O)(=O)N(C)C[C@@H]2Oc3ncc(Br)cc3C(=O)N([C@H](C)CO)C[C@@H]2C)cc1,inactive
22,COC(=O)CN(C)c1nnc(N)s1,inactive
23,C[C@H]1CCCCO[C@H](CN(C)C(=O)Nc2ccc(C(F)(F)F)cc2)[C@@H](C)CN([C@@H](C)CO)C(=O)c2cc(NC(=O)CCC(F)(F)F)ccc2O1,active
24,C[C@H](CO)N1C[C@H](C)[C@H](CN(C)C(=O)Nc2cccc3ccccc23)Oc2ncc(-c3cccc(C(F)(F)F)c3)cc2C1=O,inactive
